Test systems include OVCAR-8 ovarian; OVCAR-5 ovarian; OVCAR-4 ovarian; SK-OV-3 ovarian; IGROV1 ovarian; OVCAR-3 ovarian; HS 578T breast; NCI/ADR-RES ovarian; T-47D breast; BT-549 breast; MDA-MB-435 melanoma; SW-620 colon; MCF7 breast; HCT-116 colon; HCC-2998 colon; KM12 colon.
Common to all, as to experiment: NCI-60 one-dose screen, 48 h (100 = growth as untreated, 0 = no growth, -100 = all killed)
Common to all, as to settings: 10 µM

Compounds without any hit were thinned out: in the full panel of roughly 83,000, 20% have a hit.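 Method: cells in 96-well plates; compound added at one concentration; 48 h incubation; percent growth measured; values under 10 scored active.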 Values without a mark were called inactive. The source made the active and inactive calls.

The values below come from PubChem BioAssay (NCI).

On to `Cc1ccc(NC(=O)CSc2nc3ccccc3c(=O)n2CCc2ccccc2)c(C(=O)O)c1`, for which the growth was 100% with OVCAR-8 ovarian; 111% in the experiment with OVCAR-5 ovarian; 103% in the experiment with OVCAR-4 ovarian; 93.6% with SK-OV-3 ovarian; 94.1% with IGROV1 ovarian; 115% in the experiment on OVCAR-3 ovarian. Further, the growth was 106% in the experiment with HS 578T breast; 118% with NCI/ADR-RES ovarian; 96.2% with T-47D breast; 96.8% in the experiment with BT-549 breast; 97.3% in the experiment with MDA-MB-435 melanoma; 109% with SW-620 colon. In addition, the growth in the experiment on MCF7 breast is 93.8%; in the experiment with HCT-116 colon it was 92.7%; with HCC-2998 colon, 113%; in the experiment with KM12 colon it was 110%.

Take `c1ccc(CO[C@H]2CO[C@H]3[C@@H]2OC[C@H]3OCc2ccccc2)cc1`: the growth in the experiment with OVCAR-8 ovarian is 107%; in the experiment on OVCAR-5 ovarian, 99.6%; with OVCAR-4 ovarian it was 111%; in the experiment on SK-OV-3 ovarian, 96%; in the experiment on IGROV1 ovarian, 92.3%; with OVCAR-3 ovarian it was 111%. Further, the growth in the experiment with HS 578T breast was 109%; in the experiment with NCI/ADR-RES ovarian it was 106%; with T-47D breast, 93.7%; in the experiment on BT-549 breast, 104%; in the experiment with MDA-MB-435 melanoma it was 115%; in the experiment with SW-620 colon, 107%. Besides, the growth is 101% in the experiment on MCF7 breast, 105% in the experiment on HCT-116 colon, 98% with HCC-2998 colon and 103% in the experiment on KM12 colon.

On to `CCN(CC)CCC(CNc1c(C)cnc2cc(Cl)ccc12)c1ccc(Cl)c(Cl)c1` (stereo not given), for which the growth in the experiment with OVCAR-8 ovarian is 65.7%; in the experiment with OVCAR-5 ovarian, 58.3%; with OVCAR-4 ovarian, 63.6%; in the experiment with SK-OV-3 ovarian it was 84.1%; in the experiment with IGROV1 ovarian, 33.2%; with OVCAR-3 ovarian, 77%. Further, the growth was 72.3% in the experiment on HS 578T breast; 63.7% with NCI/ADR-RES ovarian; 65.4% with T-47D breast; 75.1% in the experiment with BT-549 breast; 0.88% (active) in the experiment on MDA-MB-435 melanoma; 46.2% with SW-620 colon. Further, the growth in the experiment on MCF7 breast was 27.4%; in the experiment on HCT-116 colon, 21.7%; with HCC-2998 colon, -18.2% (active); in the experiment with KM12 colon it was 71.3%.

On to `CC(C)(C#N)Nc1ccccc1`, for which the growth was 105% with OVCAR-8 ovarian; 100% in the experiment with OVCAR-5 ovarian; 99.5% with OVCAR-4 ovarian; 106% in the experiment on SK-OV-3 ovarian; 121% in the experiment on IGROV1 ovarian; 124% with OVCAR-3 ovarian. Besides, the growth in the experiment on HS 578T breast was 105%; with NCI/ADR-RES ovarian, 116%; in the experiment on T-47D breast it was 102%; in the experiment with BT-549 breast it was 108%; in the experiment with MDA-MB-435 melanoma it was 96.1%; in the experiment with SW-620 colon it was 112%. The growth in the experiment on MCF7 breast is 93.4%; in the experiment on HCT-116 colon, 101%; with HCC-2998 colon, 119%; with KM12 colon, 115%.

On to `COC(=O)c1c(-c2ccccc2)csc1NC(=O)c1c(-c2ccccc2)noc1C`, for which the growth in the experiment on OVCAR-8 ovarian is 25.6%; in the experiment on OVCAR-5 ovarian it was 63%; in the experiment on OVCAR-4 ovarian, 79.9%; in the experiment with SK-OV-3 ovarian, 58.6%; in the experiment on IGROV1 ovarian, 20.6%; in the experiment on OVCAR-3 ovarian, 36.7%. Besides, the growth with HS 578T breast was 65.9%; in the experiment with NCI/ADR-RES ovarian it was 36.8%; in the experiment with T-47D breast, 71.8%; in the experiment with BT-549 breast it was 59.2%; in the experiment on MDA-MB-435 melanoma it was 32.7%; in the experiment with SW-620 colon, 19.4%. Moreover, the growth is 24.6% in the experiment on MCF7 breast, 6% (active) in the experiment with HCT-116 colon, 63.5% in the experiment on HCC-2998 colon and 27.9% in the experiment with KM12 colon.

`CCN(CC)CCOc1nc2ccc(OC)cc2c2c1-c1ccc(OC)cc1C2=O`: the growth in the experiment with OVCAR-8 ovarian was -60.1% (active); in the experiment on OVCAR-5 ovarian, 49.3%; with OVCAR-4 ovarian, -6.86% (active); with SK-OV-3 ovarian it was 30.9%; with IGROV1 ovarian, -48.8% (active); in the experiment with OVCAR-3 ovarian, -94.2% (active). Also, the growth in the experiment with HS 578T breast is 10.3%; with NCI/ADR-RES ovarian it was 0.706% (active); with T-47D breast it was 68.7%; in the experiment on BT-549 breast, 65.1%; in the experiment on MDA-MB-435 melanoma, -22.7% (active); in the experiment with SW-620 colon it was -59.4% (active). Besides, the growth was -58.6% (active) in the experiment on MCF7 breast, -98.3% (active) in the experiment on HCT-116 colon, 38.6% with HCC-2998 colon and -82% (active) with KM12 colon.

`CCCCCCNC(=O)Oc1ccc(/C(=C(/CC)Cc2ccccc2)c2ccc(OCCN3CCCCC3)cc2)cc1`: the growth was 81.6% in the experiment with OVCAR-8 ovarian; 94% in the experiment on OVCAR-5 ovarian; 69.9% in the experiment on OVCAR-4 ovarian; 86.3% in the experiment on SK-OV-3 ovarian; 91.1% in the experiment on IGROV1 ovarian; 87.8% with OVCAR-3 ovarian. Further, the growth was 83.5% with HS 578T breast; 81.8% in the experiment on NCI/ADR-RES ovarian; 51.3% in the experiment on T-47D breast; 97.4% in the experiment with BT-549 breast; 89% in the experiment with MDA-MB-435 melanoma; 79.1% in the experiment with SW-620 colon. The growth is 28.8% with MCF7 breast, 62.8% with HCT-116 colon, 87.3% in the experiment with HCC-2998 colon and 84% in the experiment on KM12 colon.

In the case of `O=c1c2ccccc2nc(SCCN2CCCCC2)n1CCc1ccccc1`, the growth was 95.9% with OVCAR-8 ovarian; 88.7% in the experiment on OVCAR-5 ovarian; 86.7% with OVCAR-4 ovarian; 92.6% with SK-OV-3 ovarian; 78.7% in the experiment on IGROV1 ovarian; 94.1% in the experiment with OVCAR-3 ovarian. Besides, the growth is 93.9% with HS 578T breast; 87.6% in the experiment with NCI/ADR-RES ovarian; 65.5% with T-47D breast; 86.3% in the experiment on BT-549 breast; 95.9% with MDA-MB-435 melanoma; 89.9% in the experiment with SW-620 colon. In addition, the growth in the experiment with MCF7 breast was 63.3%; in the experiment on HCT-116 colon, 74%; with HCC-2998 colon it was 97.9%; with KM12 colon it was 94.2%.

With `O=C(Nc1cccc(-n2cc(-c3ccncc3)c(-c3ccc(O)c(Cl)c3)n2)c1)Nc1cccc(C(F)(F)F)c1`, the growth with OVCAR-8 ovarian was -49.9% (active); in the experiment on OVCAR-5 ovarian it was 38.1%; in the experiment on OVCAR-4 ovarian, 2.73% (active); in the experiment with SK-OV-3 ovarian, 4.94% (active); in the experiment on IGROV1 ovarian, -1.92% (active); with OVCAR-3 ovarian, -6.21% (active). The growth with HS 578T breast is -4.27% (active); in the experiment with NCI/ADR-RES ovarian, 11.4%; with T-47D breast, -23.6% (active); in the experiment with BT-549 breast, 13.3%; in the experiment with MDA-MB-435 melanoma, -35.3% (active); in the experiment on SW-620 colon, 13.2%. Moreover, the growth in the experiment on MCF7 breast is -6.1% (active); with HCT-116 colon, 5.24% (active); in the experiment on HCC-2998 colon, 20.4%; in the experiment with KM12 colon, -14.7% (active).

Turning to `CCn1cc(C(=O)O)c(=O)c2cnc(N3CCCC3)nc21`, the growth is 101% in the experiment with OVCAR-8 ovarian; 103% in the experiment on OVCAR-5 ovarian; 105% in the experiment on OVCAR-4 ovarian; 108% in the experiment on SK-OV-3 ovarian; 103% in the experiment on IGROV1 ovarian; 119% in the experiment with OVCAR-3 ovarian. Further, the growth in the experiment with HS 578T breast is 99.9%; in the experiment with NCI/ADR-RES ovarian, 102%; with T-47D breast it was 99.1%; in the experiment on BT-549 breast, 104%; in the experiment with MDA-MB-435 melanoma it was 94.2%; with SW-620 colon, 106%. In addition, the growth with MCF7 breast was 103%; in the experiment with HCT-116 colon it was 96.9%; in the experiment on HCC-2998 colon it was 107%; with KM12 colon it was 108%.
